# BJeLR viability: BJeLR cell viability loss; actives 0.17% (n = 300,000); AID 1554; inhibition, % (concentration not given with the values); BJeLR (HRASV12) viability, CellTiter-Glo ATP luminescence, 48 h; in the data active = inhibition above about 50%; inconclusive = no clear call, values can overlap the other calls
# BoNT-F LC inh: blocks Botulinum neurotoxin F light chain protease; Multiplex microsphere protease cleavage assay, flow cytometry; inhibition, % at 10 µM; actives 0.22% (n = 360,000); AID 588497; in the data active = inhibition above about 35%, passing the limit was not always enough; inconclusive = no clear call, values can overlap the other calls; also: plate controls were buffer without enzyme for full effect and enzyme alone for no effect
# Anthrax LF prot: anthrax lethal factor protease inhibition. P15917. multiplex microsphere protease cleavage assay, LF. inhibition, % at 10 µM. actives 0.12% (n = 360,000). AID 588501; also: plate controls were buffer without enzyme for full effect and enzyme alone for no effect
# Target sequence (P15917 whole entry, looked up): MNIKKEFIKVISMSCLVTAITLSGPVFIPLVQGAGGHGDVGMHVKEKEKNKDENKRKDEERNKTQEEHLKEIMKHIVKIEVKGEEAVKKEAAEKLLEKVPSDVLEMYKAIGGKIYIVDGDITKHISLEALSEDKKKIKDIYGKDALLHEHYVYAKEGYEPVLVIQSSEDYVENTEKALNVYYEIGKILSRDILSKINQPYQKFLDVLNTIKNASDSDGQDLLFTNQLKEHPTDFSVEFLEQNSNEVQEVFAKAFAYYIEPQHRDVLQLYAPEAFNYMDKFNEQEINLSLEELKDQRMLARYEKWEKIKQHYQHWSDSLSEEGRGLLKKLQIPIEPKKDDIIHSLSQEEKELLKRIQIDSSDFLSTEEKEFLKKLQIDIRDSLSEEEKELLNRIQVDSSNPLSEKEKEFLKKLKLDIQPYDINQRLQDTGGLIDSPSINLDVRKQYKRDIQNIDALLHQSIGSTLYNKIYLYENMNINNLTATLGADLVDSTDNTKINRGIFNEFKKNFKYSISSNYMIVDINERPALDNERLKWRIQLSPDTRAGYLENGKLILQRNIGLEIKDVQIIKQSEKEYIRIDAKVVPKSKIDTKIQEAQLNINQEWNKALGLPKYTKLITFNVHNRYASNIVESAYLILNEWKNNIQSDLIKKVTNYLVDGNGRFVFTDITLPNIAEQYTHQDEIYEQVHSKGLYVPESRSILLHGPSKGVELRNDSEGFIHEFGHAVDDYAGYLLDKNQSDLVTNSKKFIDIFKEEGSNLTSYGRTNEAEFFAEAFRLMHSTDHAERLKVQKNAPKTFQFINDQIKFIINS
# BoNT A protease: inhibitors of Botulinum neurotoxin A light chain protease. multiplex microsphere protease substrate cleavage, flow cytometry. inhibition, % at 10 µM. actives 0.17% (n = 360,000); also: plate controls were buffer without enzyme for full effect and enzyme alone for no effect
# Autofluor counter: flagged as autofluorescent in microsphere protease counterscreen | compound autofluorescence counterscreen, microsphere flow cytometry; stronger effect = higher value | fluorescence intensity (no concentration beside the values) | actives 3.1% (n = 360,000) | AID 624483; in the data active = fluorescence intensity above about 16000; inconclusive = no clear call, values can overlap the other calls
# SARS 3CLpro inh: SARS-CoV 3CLpro protease inhibition. actives 0.14% (n = 290,000). AID 1706. inhibition, % at 6 µM. P0C6X7. recombinant SARS-CoV 3CLpro, quenched FRET peptide cleavage; in the data active = inhibition above about 12%
# Active calls of the source: *; ? = inconclusive; / = no result given. Only some compounds are listed: those with a hit (about 3.6% of all), similar ones and a draw of the others. Rule as the data show it, unless noted: active = inhibition above about 30%; inconclusive = no clear call, values can overlap the other calls; inactive = below that.
SMILES,BJeLR viability,BoNT-F LC inh,Anthrax LF prot,BoNT A protease,Autofluor counter,SARS 3CLpro inh
O=C(COc1ccccc1)NCC(=O)Nc1cccc2ccccc12,4,-8,-3,-1,7335,4
O=C1NCC(CN(c2ccccc2)c2ccccc2)O1 (stereo unspecified),2,4,-3,3,19299*,-4
O=C(Cn1c(=O)n(-c2ccccc2)c(=O)c2sccc21)N1CCCC1,8,-4,0,-1,23839*,-4
C/C(=N\NC(=O)CCC(=O)Nc1ccc(C)c(C)c1)C1CC1,/,-4,-1,0,6124,1
Cn1c(SCC(=O)N2CCCc3ccccc32)nnc1-c1cccs1,-10,1,-4,-1,23321*,0
O=C(c1ccc(Cl)cc1)c1oc2ccccc2c1CS(=O)c1ccccc1 (stereo unspecified),4,-8,-2,-2,20280*,-3
CCn1c(SCC(=O)NCc2ccccc2)nnc1-c1c[nH]c2ccccc12,1,-2,-7,1,22868*,-8
COc1ccc2c(C)cc(SCC(=O)Nc3ccc(Cl)cn3)nc2c1,-3,-3,2,1,11145,-6
O=C(CCC1CCCCC1)Nc1ccccc1O,5,0,-2,0,16345*,0
Cc1ccc(S(=O)(=O)CCSc2ccc(C(F)(F)F)cn2)cc1,-1,36*,?,-2,4179,0
CSc1ccc(C(=S)N2CCN(C(c3ccccc3)c3ccccc3)CC2)cc1,2,-5,-2,-2,25174*,5
CCCn1c(SCC(=O)NCc2ccco2)nc2c1c(=O)n(C)c(=O)n2C,0,-1,0,1,22819*,-3
O=C(OCCCN1CCCC1)C1(c2ccccc2)CCCC1,2,-5,-2,?,24071*,2
COc1ccc(C=NN=C2c3ccccc3-c3ccccc32)cc1OC,/,-3,-5,0,3690,/
COc1ccccc1C(O)(C(=O)NN(C)c1ccccc1)c1ccccc1OC,1,1,-1,0,2149,-5
CCCNc1cc(C)oc(=O)c1C(=O)CC,-6,0,0,0,2173,5
COCCn1c(C)cc2c(c1=O)C(c1ccco1)C(C#N)=C(N)O2 (stereo unspecified),-5,2,-7,2,21595*,1
CCOC(=O)C1CCN(C(=O)c2ccc3c(c2)OCO3)CC1,5,2,-1,2,22950*,-3
CC(C)c1ccc(-c2nnn(Cc3nc4ccccc4s3)n2)cc1,-2,-7,-4,-2,16755*,-6
Cc1cc(C)n2nc(SCc3nnc(-c4ccccc4Br)o3)nc2n1,-35,5,4,1,4049,0
CCOc1nnnc2c1sc1nc(N3CCOCC3)c3c(c12)CC(C)(C)OC3,/,/,/,/,/,0
Cc1ccccc1OC(=O)C1C(c2ccccc2)C(C(=O)O)C1c1ccccc1 (stereo unspecified),-3,12,3,6,20251*,4
O=C(CCC1CCCCC1)Nc1ccccc1-c1ccccc1,-3,0,-4,?,21102*,1
O=C(NCc1ccccc1Cl)C(=O)NCC1OCCN1S(=O)(=O)c1cccs1 (stereo unspecified),1,-2,-2,-1,2709,1
CN(C)CC(CCC(CN(C)C)C(O)(c1ccccc1)c1ccccc1)C(O)(c1ccccc1)c1ccccc1 (stereo unspecified),83*,/,/,/,/,0
SMILES,BJeLR viability,BoNT-F LC inh,Anthrax LF prot,BoNT A protease,Autofluor counter,SARS 3CLpro inh
COc1ccc(S(=O)(=O)Cc2ccc(C(=O)NCCCN(C)c3ccccc3)o2)cc1,3,-4,-4,?,22186*,-5
CCCCN1C(=O)C(CC(=O)NCc2ccco2)CC(C(=O)N(C(C)C)C(C)C)=C1C (stereo unspecified),/,-5,3,0,5767,/
COc1ccc([C@H]2CN(Cc3ccccc3)C(=O)[C@@H]2CC(=O)Nc2ccccc2)cc1,/,-4,0,0,3909,/
O=C1NC(=O)c2cc(NC(=O)C3CCCO3)ccc21 (stereo unspecified),8,-1,-4,?,22178*,-4
COc1ccc(OC)c(NC(=O)C2CCN(c3ncccn3)CC2)c1,/,-1,-4,1,19922*,-3
CC(C)c1ccc(NC(=S)NCc2cccs2)cc1,-7,-6,-2,-4,21787*,3
CC(C)(C)c1ccc(C(=O)NCC(=O)OCC(=O)c2ccc3c(c2)-c2ccccc2C3)cc1,-3,-4,-1,-1,2918,7
Cc1cccc(-c2noc(CCCC(=O)NC3CCCC3)n2)c1,-5,1,0,0,5299,-4
O=C(CN1CCc2ccccc2C1)N1CCN(S(=O)(=O)c2ccccc2)CC1,0,-2,-12,1,?,-3
COc1cc2c(cc1OC)C1(C)N(CC2)C(C(C)=O)=NN1c1ccc(Cl)cc1 (stereo unspecified),-4,/,/,/,/,2
CCN(CC)S(=O)(=O)c1cccc(C(=O)NC2CCCCC2)c1,-14,-1,1,?,21448*,6
O=C(CCCCCn1c(=S)[nH]c2cc3c(cc2c1=O)OCO3)N1CCN(Cc2ccccc2)CC1,/,-8,-3,-1,4278,-2
O=C(c1cccs1)c1ccccc1Cc1cccs1,/,-1,0,0,3684,/
CCn1c(SCC(=O)NCc2ccco2)nc2c1c(=O)n(C)c(=O)n2C,7,-2,-1,-1,11516,1
O=C(COc1ccccc1)Nc1nc(-c2ccc(S(=O)(=O)N3CCOCC3)cc2)cs1,4,3,0,0,4490,-1
Cc1nc2ccccc2c(=O)n1NC(=O)c1ccc(Cl)cc1,-5,-22,-9,0,3203,0
Cc1ccc(CCNc2ncnc(Cl)c2N)cc1,/,-21,-7,-2,?,/
Cc1occc1-c1nnc(SCC(=O)N(C)C)o1,-3,0,4,0,19878*,-4
O=C(Nc1ccc2c(c1)OCCO2)c1cccc(S(=O)(=O)N2CCCCC2)c1,6,-3,-4,?,21092*,-1
CCOC(=O)c1c(C)c(C(=O)NC(C)COC)c(C)n1CC (stereo unspecified),-8,-5,-2,0,10631,2
Cc1cc(C)nc(N/C(=N\S(=O)(=O)Cc2ccccc2)Nc2cccc(Cl)c2C)n1,-4,-1,-2,0,21814*,0
